# Assay results published in ChEMBL document CHEMBL3988442, “University of Dundee, Small-Polar-MMV Screening Library” (2021).
# Hit rate of the full screen: of about 48,000 compounds, about 13,000 (27%) showed an effect of 50% or more. The list shows a part of the results.
# System: Wolbachia pipientis
# Assay: Anti-Wolbachia Cell-Based Screen
# Assay type: functional
# Set-up: scale not given: in the data most compounds retested in dose-response had high values
# Conditions: 5 µM
row,SMILES,Percent Effect [%]
1,CC(C)Cc1ncc2c(n1)CN(C(=O)c1ccc(CN3CCCC3)o1)C2,8.376
2,CCc1oc(C(=O)NC(C)Cc2cnccn2)cc1CN1CCCC1 (centres undefined),92.2
3,Cc1ccc(C(O)CNCc2c(C(C)C)nn(C)c2N(C)C)cc1 (centres undefined),2.504
4,Cc1ncsc1C(=O)N1CCCC(c2noc(C(C)C)n2)C1 (centres undefined),-0.9065
5,CC(C)(N)C(=O)N1CCCC1c1cncc(Oc2ccc(F)cc2)n1 (centres undefined),9.255
6,O=C(O)[C@@H]1CN(C(=O)c2ccc3[nH]nnc3c2)C[C@H]1c1ccccc1,101.1
7,Cc1cccn2c(CNC(C)CO)cnc12 (centres undefined),5.706
8,Cc1nnc(NCC2(c3ccccc3)CC2)c(C#N)c1C,14.48
9,CCn1ncc(C(=O)N2CCCN(CCCc3ccccc3)CC2)c1C,5.21
10,COc1ccc(OCCN(C)CCCn2cnc3c(N)ncnc32)cc1,102.2
11,CC(=O)N1CCC(c2nnc3ccc(C(=O)NCCN(C)C)cn23)C1 (centres undefined),-5.924
12,Cc1nc(N)c2ccc(C3CCCCN3)nc2n1.Cl (centres undefined),107.4
13,CCC(C)(CC(=O)OC)NC(=O)c1ccc(C(C)=O)cc1 (centres undefined),5.798
14,CCS(=O)(=O)N1CCC2(CC1)CC(COC)N(c1ncccn1)C2.O=C(O)C(F)(F)F (centres undefined),-2.955
15,COCC(=O)N1C[C@@H](C)[C@](O)(C(C)C)C1,101.1
16,CCc1ccc(CN(C)Cc2nc(COc3ccccc3)no2)nc1,78.29
17,CNC(=O)NC(=O)CNc1cc(C(=O)OC)cc(C(F)(F)F)c1,1.326
18,Cl.Cl.Cl.c1cncc(CNc2ccc3nc(C4CCNCC4)nn3c2)c1,-18.54
19,C[C@@H]1CN(C(=O)CCc2cnn(C)c2)CC[C@@]1(O)C1CCOCC1,-4.294
20,Cc1ccc(C(=O)N2C[C@@H](C(=O)O)[C@H](c3ccncc3)C2)cc1F,1.77
21,CCc1ccc(C2NCCc3cc4c(cc32)OCCO4)cc1 (centres undefined),132.5
22,Cc1nsc(NC2CCOC3(CCCC3)C2)n1 (centres undefined),-8.543
23,Cc1nc(C2CCCN(C(=O)Cn3ccccc3=O)C2)no1 (centres undefined),-7.453
24,FC(F)(F)C1CN(Cc2cnc3c(-c4ccccc4)cnn3c2)CCO1 (centres undefined),27.88
25,CCOC(=O)N1CCC(NC(=O)c2cccc(C3CCCNC3)c2)CC1 (centres undefined),94.34
26,CC(C)c1cc(C(=O)N2C[C@H]3CC[C@@H]2CN(Cc2ccccn2)C3)no1,-1.053
27,Cn1nc(Cn2ccnc2)c2c1CN(Cc1ccoc1)C2.O=C(O)C(F)(F)F.O=C(O)C(F)(F)F,-6.284

row,SMILES,Percent Effect [%]
1,COc1ccc(OC2CCN(C(=O)[C@@H](N)Cc3c[nH]cn3)CC2)cc1,108.9
2,OC(CN(Cc1ccccc1)Cc1cscn1)c1cccs1 (centres undefined),-27.1
3,CCOc1ccccc1C(C(=O)O)N(C)Cc1cc(C)[nH]n1 (centres undefined),105.4
4,CN(C(=O)Cc1ccc(NC(=O)NC2CC2)cc1)c1ccccc1,5.932
5,Cc1ccccc1CN1CCCN(CCN2CCOC2=O)CC1,6.019
6,Cc1nn(C)c2nc(O)cc(C(F)(F)C(F)(F)F)c12,1.264
7,CS(=O)(=O)c1ccc2c(c1)nc1n2[C@@H](CNCc2cccnc2)COC1,6.164
8,CC(C)(C)C(=O)N1CC(=O)N(Cc2ccco2)CC(O)C1 (centres undefined),96.28
9,CCS(=O)(=O)N1C[C@@H]2CN(Cc3ccco3)CCO[C@@H]2C1.O=C(O)C(F)(F)F,-13.85
10,Cc1oc(NC(=O)C(C)N2CCN(CCO)CC2)c(C#N)c1C (centres undefined),14.13
11,Cn1nc(CNC(=O)C2CCCC2)cc1C1CC1,-4.336
12,Cc1ccccc1-c1cncc(C2CCN(Cc3ccccn3)CC2)n1,93.34
13,O=C(CCc1nnc2ccccn2c1=O)NCc1ccco1,105.9
14,CN(C)c1ncccc1CNC(=O)NCc1ccco1,-3.644
15,COc1ccc(C(C)NC(=O)Cn2ccc(=O)n(C)c2=O)cc1F (centres undefined),127.2
16,Cn1cc(-c2nc(CN3CCOC(Cn4cncn4)C3)cs2)cn1 (centres undefined),113.5
17,CC(C)Oc1cc(N2CCC(C(N)=O)CC2)nc(N)n1,11.1
18,O=C(O)C(F)(F)F.O=C(c1ccccc1)N1CCCn2c(CN3CCCCC3)nnc2C1,-7.245
19,CCn1cc(CN2CCCN(C(=O)c3ccoc3C)CC2)cn1,105.3
20,COc1ccccc1OCc1cc(C(=O)N2CC=CC2C(C)C)n[nH]1 (centres undefined),-7.003
21,Cc1cc(C(=O)N2CCCC(c3nccn3C)C2)cc(S(N)(=O)=O)c1C (centres undefined),99.7
22,O=C(c1ccc(Br)o1)N1CCN(Cc2ccc(OC(F)(F)F)cc2)CC1,-3.633
23,CC(Cc1ccco1)NC(=O)CCn1cccn1 (centres undefined),-2.22
24,CS(=O)(=O)N1CCC(Oc2ccc(C(=O)NC3CCCC3)cc2Cl)CC1,-48.27
25,CCC(C)NC(=O)CCc1ccnc2ccccc12 (centres undefined),0.4358
26,COC(=O)c1cccn1C1CCN(C(=O)c2ccc(C)[nH]c2=O)CC1,102.8
27,O=C1NC2(CCN(C(=O)Cc3ccsc3)CC2)CC1c1ccccc1 (centres undefined),6.926
